Test results as given in the supplement of paper PMC6992640.
± gives the standard deviation of the averaged measurements.

Assays:
Experiment in all cases: cell viability (% of vehicle); higher = less cytotoxic
Details in all cases: 10 µM; 72 h
HCI01 = system: HCI01 (cells of a triple-negative basal-like breast cancer xenograft)
HCI03 = system: HCI03 (cells of an ER-positive luminal breast cancer xenograft)
HCI09 = system: HCI09 (cells of a triple-negative luminal androgen receptor type breast cancer xenograft)
HCI11 = system: HCI11 (cells of an ER-positive luminal breast cancer xenograft)
HCI16 = system: HCI16 (cells of a triple-negative basal-like breast cancer xenograft)
UCD52 = system: UCD52 (cells of a triple-negative basal-like breast cancer xenograft)
WHIM2 = system: WHIM2 (cells of a triple-negative basal-like breast cancer xenograft)
WHIM30 = system: WHIM30 (cells of a triple-negative basal-like breast cancer xenograft)
HCI13 = system: HCI13 (cells of an ER-positive luminal breast cancer xenograft)
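Also: PDX cells carrying CMV promoter-driven luciferase, viability read as total photon flux per second by IVIS imaging following D-luciferin, vehicle control 0.1% DMSO.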

| SMILES | cell viability (HCI01) | cell viability (HCI03) | cell viability (HCI09) | cell viability (HCI11) | cell viability (HCI16) | cell viability (UCD52) | cell viability (WHIM2) | cell viability (WHIM30) | cell viability (HCI13) |
| --- | --- | --- | --- | --- | --- | --- | --- | --- | --- |
| Cc1cc(Nc2cc(CN3CCOCC3)c3nc(C)c(Cc4ccc(Cl)cc4F)n3n2)n[nH]1 | 142 ± 56 | 116 | 64.3 ± 15 | 196 | 199 | 103 ± 19 |  |  |  |
| CCCc1nc2c(C)cc(-c3nc4ccccc4n3C)cc2n1Cc1ccc(-c2ccccc2C(=O)O)cc1 [Telmisattan] | 107 ± 23 | 111 | 113 ± 59 | 101 | 116 | 122.3 ± 0.62 | 85 ± 18 | 146 ± 1.6 |  |
| CCN(CC)CC#CCOC(=O)C(O)(c1ccccc1)C1CCCCC1.Cl (stereo not given) [Oxybutynin chloride] | 175 ± 51 | 170 | 139 ± 59 | 140 | 178 | 109 ± 10 | 166 ± 20 | 85.9 ± 14 |  |
| CO[C@@]1(NC(=O)[C@H](C(=O)[O-])c2ccc(O)cc2)C(=O)N2C(C(=O)[O-])=C(CSc3nnnn3C)CO[C@@H]21.[Na+].[Na+] [Moxalactam (sodium salt)] | 116 ± 30 | 120 | 108 ± 3.6 | 66.4 | 148 | 144 ± 7 | 92.8 ± 6.9 | 126 ± 2.9 |  |
| CC(NCCc1ccc(O)cc1)C(O)c1ccc(O)cc1.Cl (stereo not given) [Ritodrine HCl] | 111 ± 11 | 116 | 101 ± 21 | 106 | 111 | 86.3 ± 4.5 | 97.8 ± 37 | 111 ± 4.8 |  |
| C#CC1(O)CCC2C3CCC4=CC(=O)CCC4C3CCC21CC (stereo not given) [Levonorgestrel] | 88.7 ± 25 | 127 | 100 ± 12 | 88.5 | 121 | 83.6 ± 6.9 | 91.5 ± 9.7 | 155 ± 2.3 |  |
| CCCN(CCC)S(=O)(=O)c1ccc(C(=O)O)cc1 [Probenecid] | 102 ± 37 | 142 | 125 ± 6.3 | 94.6 | 145 | 113 ± 6.4 | 92.7 ± 6.9 | 155 ± 8.7 |  |
| O=C(CCCN1CCN(c2ccccn2)CC1)c1ccc(F)cc1 [Azaperone] | 119 ± 25 | 114 | 96.7 ± 2.1 | 121 | 151 | 66.9 ± 13 | 98.3 ± 4.7 | 85.8 ± 2.8 |  |
| CCCC1O[C@@H]2C[C@H]3[C@@H]4CCC5=CC(=O)C=C[C@]5(C)[C@H]4[C@@H](O)C[C@]3(C)[C@]2(C(=O)CO)O1 (stereo not given in full) [Budesonide] | 113 ± 30 | 102 | 164 ± 40 | 140 | 173 | 141 ± 9.5 | 74.4 ± 20 |  |  |
| CC(C)c1cc(C(=O)N2Cc3ccc(CN4CCN(C)CC4)cc3C2)c(O)cc1O | 116 ± 49 | 43.7 | 25.4 ± 3.1 | 124 | 109 | 77.1 ± 2.9 | 75.3 ± 3.1 | 176 ± 25 |  |
| Cl.O=C(CCCN1CCC(O)(c2ccc(Cl)cc2)CC1)c1ccc(F)cc1 [Haloperidol hydrochloride] | 114 ± 14 | 99.6 | 103 ± 31 | 106 | 127 | 63.4 ± 4.9 | 114 ± 6.5 | 60.2 ± 8.8 |  |
| CO[C@H]1C(=O)[C@]2(C)[C@@H](OC)C[C@H]3OC[C@@]3(OC(C)=O)[C@H]2[C@H](OC(=O)c2ccccc2)[C@]2(O)C[C@H](OC(=O)[C@H](O)[C@@H](NC(=O)OC(C)(C)C)c3ccccc3)C(C)=C1C2(C)C [Cabazitaxel] | 78.1 ± 51 | 113 | 66.2 ± 5.4 | 89.2 |  | 70.3 ± 4.9 | 72 ± 11 | 107 ± 4.8 | 106 ± 5.1 |
| CC12CCC3c4ccc(O)cc4CCC3C1CCC2=O (stereo not given) [Estrone] | 99.5 ± 6.1 | 112 | 97.3 ± 9.7 | 102 | 89.5 | 87.3 ± 6.6 | 113 ± 22 | 153 ± 14 |  |
| O=C(Nc1cccc2c(=O)cc(-c3nn[nH]n3)oc12)c1ccc(OCCCCc2ccccc2)cc1 [Pranlukast] | 96.3 ± 9.7 | 97.5 | 64 ± 5.3 | 101 | 147 | 102 ± 2.1 | 65.3 ± 11 | 152 ± 11 |  |
| Cc1onc(-c2ccccc2)c1C(=O)NC1C(=O)N2C1SC(C)(C)C2C(=O)[O-].O.[Na+] (stereo not given) [Oxacillin sodium monohydrate] | 114 ± 12 | 150 | 116 ± 24 | 110 | 127 | 105 ± 5 | 91 ± 13 | 168 ± 8.6 |  |
| CC(C)(C#N)c1cc(Cn2cncn2)cc(C(C)(C)C#N)c1 [Anastrozole] | 160 ± 20 | 149 | 108 ± 23 | 120 | 120 | 111 ± 11 | 132 ± 22 | 124.2 ± 0.85 |  |
| NCC(O)c1ccc(O)c(O)c1.O.O=C(O)C(O)C(O)C(=O)O (stereo not given) [Noradrenaline bitartrate monohydrate] | 86.8 ± 21 | 152 | 133 ± 34 | 124 | 160 | 142 ± 4.8 | 73 ± 14 |  |  |
| O=C(NS(=O)(=O)c1ccc(Br)s1)c1ccc(Cl)cc1Cl [Tasisulam] | 183 ± 32 | 126 | 84.1 ± 17 | 148 |  | 115 ± 25 | 167 ± 16 | 172 ± 15 | 158 ± 6 |
| CCCC(=O)OC1(C(=O)COC(C)=O)CCC2C3CC(F)C4=CC(=O)C=CC4(C)C3(F)C(O)CC21C (stereo not given) [Difluprednate] | 110 ± 13 | 137 | 134 ± 37 | 116 |  | 177 ± 21 | 128 ± 7.3 | 175 ± 11 |  |
| CC1CC2C3CCC4=CC(=O)C=CC4(C)C3(Cl)C(O)CC2(C)C1(OC(=O)c1ccco1)C(=O)CCl (stereo not given) [Mometasone furoate] | 94.8 ± 29 | 151 | 118 ± 30 | 115 |  | 139.5 ± 0.18 | 83.5 ± 7.3 |  |  |

| SMILES | cell viability (HCI01) | cell viability (HCI03) | cell viability (HCI09) | cell viability (HCI11) | cell viability (HCI16) | cell viability (UCD52) | cell viability (WHIM2) | cell viability (WHIM30) | cell viability (HCI13) |
| --- | --- | --- | --- | --- | --- | --- | --- | --- | --- |
| CC12C=CC(=O)C=C1CCC1C2C(O)CC2(C)C1CCC2(O)C(=O)CO (stereo not given) [Prednisolone] | 135 ± 39 | 175 | 166 ± 82 | 132 |  | 173 ± 4.8 | 114 ± 2.7 |  |  |
| CCOC(=O)OC1(C(=O)OCCl)CCC2C3CCC4=CC(=O)C=CC4(C)C3C(O)CC21C (stereo not given) [Loteprednol etabonate] | 90.8 ± 59 | 196 | 150 ± 70 | 123 |  | 158 ± 33 | 105 ± 11 | 198 ± 12 |  |
| Oc1ccc(OCc2ccccc2)cc1 [Monobenzone] | 187 ± 11 | 180 |  | 157 | 153 | 167 ± 14 | 145 ± 23 |  | 181 ± 4.9 |
| CCCC(NC(=O)C1C2CCCC2CN1C(=O)C(NC(=O)C(NC(=O)c1cnccn1)C1CCCCC1)C(C)(C)C)C(=O)C(=O)NC1CC1 (stereo not given) [Telaprevir (VX-950)] | 154 ± 43 | 102 | 80.2 ± 12 |  | 144 | 123 ± 6.4 | 96.2 ± 12 | 165 ± 15 | 96.4 ± 12 |
| O=C(O)CC(O)CC(O)C=Cc1c(C2CC2)nc2ccccc2c1-c1ccc(F)cc1 (stereo not given) [Pitavastatin] | 119 ± 18 | 125 | 102 ± 19 |  | 171 | 74.9 ± 9.2 | 93.6 ± 47 | 92.2 ± 11 |  |
| COCCCOc1ccnc(C[S+]([O-])c2nc3ccccc3[nH]2)c1C (stereo not given) [Rabeprazole sodium] | 167 ± 75 | 197 | 82.4 ± 28 | 115 |  | 178 ± 5.8 | 135 ± 15 |  |  |
| CCC(=O)OC1(C(=O)SCF)C(C)CC2C3CC(F)C4=CC(=O)C=CC4(C)C3(F)C(O)CC21C (stereo not given) [Fluticasone propionate] | 76.7 ± 52 | 166 | 128 ± 33 | 133 |  | 128 ± 14 | 102 ± 44 |  |  |
| NCCc1cnc[nH]1.O=P(O)(O)O.O=P(O)(O)O [Histamine Phosphate] | 117 ± 18 | 117 | 95.2 ± 15 | 98.4 | 131 | 99.9 ± 17 | 98.8 ± 4.3 | 149 ± 14 |  |
| CC1CC2C(C(O)CC3(C)C2CCC3(O)C(=O)CO)C2(C)C=CC(=O)C=C12 (stereo not given) [Methylprednisolone] | 145 ± 24 | 156 | 123 ± 34 | 136 |  | 154 ± 11 | 119 ± 8.1 | 194 ± 12 |  |
| CC1(C)O[C@@H]2C[C@H]3[C@@H]4CCC5=CC(=O)CC[C@]5(C)[C@@]4(F)[C@@H](O)C[C@]3(C)[C@]2(C(=O)CCl)O1 [Halcinonide] | 123 ± 21 | 144 | 146 ± 72 | 133 |  | 168 ± 24 | 105 ± 1.8 | 177 ± 4.2 |  |
| CC1(C)O[C@@H]2C[C@H]3[C@@H]4CCC5=CC(=O)C=C[C@]5(C)[C@H]4[C@@H](O)C[C@]3(C)[C@]2(C(=O)CO)O1 [Desonide] | 84.8 ± 63 | 176 | 117 ± 43 | 125 |  | 144 ± 8.6 | 96.1 ± 15 | 127 ± 17 |  |
| CC(C)c1c(C(=O)Nc2ccccc2)c(-c2ccccc2)c(-c2ccc(F)cc2)n1CCC(O)CC(O)CC(=O)[O-].CC(C)c1c(C(=O)Nc2ccccc2)c(-c2ccccc2)c(-c2ccc(F)cc2)n1CCC(O)CC(O)CC(=O)[O-].[Ca+2] (stereo not given) [Atorvastatin Calcium] | 89.2 ± 4.2 | 138 | 89.2 ± 26 |  | 140 | 47.7 ± 2.3 | 43.7 ± 10 | 158 ± 5.3 | 95.72 ± 0.31 |
| CC1(C)O[C@@H]2C[C@H]3[C@@H]4C[C@H](F)C5=CC(=O)C=C[C@]5(C)[C@@]4(F)[C@@H](O)C[C@]3(C)[C@]2(C(=O)CO)O1 [Fluocinolone Acetonide] | 84 ± 59 | 154 | 132 ± 27 | 120 |  | 131 ± 17 | 109 ± 34 |  |  |
| CCc1c2c(nc3ccc(OC(=O)N4CCC(N5CCCCC5)CC4)cc13)-c1cc3c(c(=O)n1C2)COC(=O)C3(O)CC (stereo not given) [Irinotecan] | 110 ± 6 | 133 | 174 ± 80 |  | 140 | 107 ± 6.1 | 67.4 ± 6.7 | 113 ± 8.8 | 121 ± 2.2 |
| Nc1nc2[nH][nH]nc-2c(=O)n1 [Azaguanine-8] | 158 ± 48 | 146 | 137 ± 21 |  |  | 102 ± 55 | 96.01 ± 0.31 | 119 ± 14 | 150 ± 9.1 |
| CC12CCC(=O)C=C1CCC1C2C(O)CC2(C)C1CCC2(O)C(=O)CO (stereo not given) [Hydrocortisone] | 103 ± 13 | 126 | 132 ± 57 | 113 |  | 124 ± 4.5 | 95.6 ± 4.8 | 198 ± 13 |  |
| O=c1c(-n2ccnn2)c[nH]n1-c1cc(N2CCOCC2)ncn1 [Molidustat (BAY85-3934)] | 142 ± 4.8 | 121 | 27.2 ± 1.8 | 121 |  | 163 ± 3.5 | 104 ± 7.3 |  |  |
| CC(C)[N+]1(C)C2CCC1CC(OC(=O)C(CO)c1ccccc1)C2.[Br-] (stereo not given) [Ipratropium Bromide] | 138 ± 45 | 151 | 158 ± 79 | 108 |  | 148 ± 5.2 | 103 ± 15 | 180 ± 23 |  |
| CC(=O)OCC(=O)C1(O)C(C)CC2C3CCC4=CC(=O)C=CC4(C)C3(F)C(O)CC21C (stereo not given) [Dexamethasone acetate] | 114 ± 33 | 160 | 131 ± 45 | 138 |  | 149 ± 10 | 119 ± 43 | 149 ± 22 |  |
